# In paper PMC7819943, “Rice protein-binding microarrays: a tool to detect cis-acting elements near promoter regions in rice”:
# The full ranking holds about 68,000 sequences; the median of “fluorescence intensity (a.u.)” is about 9,100, and the highest 2% start at about 16,000. What follows is part of a selection rich in the highest values, with near analogues and random picks from the rest.
# Biological target: OsWRKY34 (Oryza sativa, UniProt Q0JBA9 1-250)
# Assay: protein-binding microarray (RPBM); PBS, 2% BSA, 51.3 ng/ul salmon testes DNA, 50 uM zinc acetate, 200 nM TF, 25 C, 1 h; high values mean tight binding
# Conditions: protein: recombinant; tags: N-terminal polyhistidine and DsRed monomer fusion (pET32a); label: CyDye5-dUTP incorporated in the synthesized complementary strand; 3' TTTTT single-stranded linker to array surface; dsDNA, one strand shown
# Procedure, shortened: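 Transcription factors were each fused at the N-terminus to a polyhistidine tag plus DsRed and expressed in E. coli BL21-CodonPlus before Ni–NTA purification. Binding to a double-stranded custom Agilent array was carried out with 200 nM protein at 25 °C for 1 h in PBS, 2% BSA, salmon testes DNA and 50 µM zinc acetate. The binding signal is per-feature fluorescence intensity, in arbitrary units, on an Axon 4000B scanner.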
# OsWRKY34, sequence (Q0JBA9 entry or part of it): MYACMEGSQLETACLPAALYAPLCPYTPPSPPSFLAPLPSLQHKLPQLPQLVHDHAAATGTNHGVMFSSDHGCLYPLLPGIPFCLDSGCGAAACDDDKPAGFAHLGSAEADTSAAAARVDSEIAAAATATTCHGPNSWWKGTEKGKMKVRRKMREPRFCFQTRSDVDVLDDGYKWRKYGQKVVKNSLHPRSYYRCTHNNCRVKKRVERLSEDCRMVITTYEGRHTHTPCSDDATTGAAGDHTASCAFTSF
row,Sequence,binding signal
1,TATTCCTTTCATTGGGTTTGTGCGGGATGGCTGGTTGGTGCGGAGTCACCTAGTGCAG,18100 fluorescence intensity (a.u.)
2,GCTTTGGTCGGTTGGGGTGGGCTGGATGCGCCTCCGCGCTCGGAGTCACCTAGTGCAG,17800 fluorescence intensity (a.u.)
3,CCTTTTGTTTTTGGGGCTTGTAGTTTTTGGAAATTTGGGGCGGAGTCACCTAGTGCAG,18300 fluorescence intensity (a.u.)
4,TTTAGCACGTATTTGACCGTTCGTCTTATTCAAAAACTTTCGGAGTCACCTAGTGCAG,8790 fluorescence intensity (a.u.)
5,ATTTTCAAAATATTTGACACTGTTGACTTTTTAGTACATACGGAGTCACCTAGTGCAG,9840 fluorescence intensity (a.u.)
6,TATAGATAGATACTACCAGGGTTTCCAAACTGTTTTTTTGCGGAGTCACCTAGTGCAG,23300 fluorescence intensity (a.u.)
7,TCCCAAACCCCGCGCCGCCTCTTACCGCTTCGCGTCAGCTCGGAGTCACCTAGTGCAG,8490 fluorescence intensity (a.u.)
8,GGAGGAGTACGACGGGGTGGGAGCGGCGGTGGGTGGGATGCGGAGTCACCTAGTGCAG,11500 fluorescence intensity (a.u.)
9,GTTCTCTTTTTTGTTTGTCTTTCCTAGTGCAATATGTTTCCGGAGTCACCTAGTGCAG,10700 fluorescence intensity (a.u.)
10,TTCCCCACCACCACCAACCCAGACCGGCCGCGGCCTATATCGGAGTCACCTAGTGCAG,8270 fluorescence intensity (a.u.)
11,CGGTGTTGGGATCGGGTTTGGAGGTGGTAAGGGTGGTGGTCGGAGTCACCTAGTGCAG,10600 fluorescence intensity (a.u.)
12,ATGTAGGGGTTCCTGCTGCTGCTGTTCTGCCCATTCAACACGGAGTCACCTAGTGCAG,8880 fluorescence intensity (a.u.)
13,TCTCCGTTGTAATATGTTCTTTGTCCTCGATGTGTTTCCGCGGAGTCACCTAGTGCAG,11400 fluorescence intensity (a.u.)
14,TGTTTGACTTTTTTCTTGGTTAAAATTCTTTAAATTTGATCGGAGTCACCTAGTGCAG,18900 fluorescence intensity (a.u.)
15,ATCTTTGCCAAAATTTTTCTACTAGTATAATACTATCTCCCGGAGTCACCTAGTGCAG,8420 fluorescence intensity (a.u.)
16,CCGCACCTCTCTCTACACGCACGCGTCTCTCCCATCTCCCCGGAGTCACCTAGTGCAG,9030 fluorescence intensity (a.u.)
17,GAAGAGGAGAGAGGAAGAGAGGTGGAAAGGGGAGGGGAAGCGGAGTCACCTAGTGCAG,9460 fluorescence intensity (a.u.)
18,TAGAGGGATGGGCTATTAAGTGTTTTATTTGGTTGGGAGACGGAGTCACCTAGTGCAG,15200 fluorescence intensity (a.u.)
19,CAAGCTGTTACTTTCTTGGTGGGCTTCTGTGTGCTTTATTCGGAGTCACCTAGTGCAG,9940 fluorescence intensity (a.u.)
20,CTCGTGCTGCTTCCACCCCTCCCTCGTCGCCTTGCCAGTTCGGAGTCACCTAGTGCAG,9440 fluorescence intensity (a.u.)
21,CTCCCGAGGAAGATGACGAGGAGTCAGTCAACAGTTGACTCGGAGTCACCTAGTGCAG,8130 fluorescence intensity (a.u.)

row,Sequence,binding signal
1,GGGTGAGTGCGCGTGCGTTGTGAGTGTTTGTATTGTACTGCGGAGTCACCTAGTGCAG,9790 fluorescence intensity (a.u.)
2,GACTGATTTGTTTTTTTTTTCTCCCGGTTTTTTCGACGGACGGAGTCACCTAGTGCAG,9270 fluorescence intensity (a.u.)
3,GCTTTCTGTGGTGCATTCTATATTTTTTATATATTATTATCGGAGTCACCTAGTGCAG,16400 fluorescence intensity (a.u.)
4,TCCCCTCTCTGTTGTCATCGTCTTCCTTTCCTTTCCTTTCCGGAGTCACCTAGTGCAG,8230 fluorescence intensity (a.u.)
5,TCGGCGGCGAGGTGGTGGCGGTGGCGGTGGTGGGAGTAGTCGGAGTCACCTAGTGCAG,15200 fluorescence intensity (a.u.)
6,TGATCGCTCGCCGCCGCGGCCGCTCTCCCGCCGGCGCCGCCGGAGTCACCTAGTGCAG,9560 fluorescence intensity (a.u.)
7,CCAAAAACCTCTACTCTTCCGCGTCTTGGAAAATTCTTCTCGGAGTCACCTAGTGCAG,9300 fluorescence intensity (a.u.)
8,GGGGTGGAATTGTGTTGGGTTTCTTTGGTTGAGGAGAGAGCGGAGTCACCTAGTGCAG,16000 fluorescence intensity (a.u.)
9,CGGTGTACTACTTTTATATATGCAAACCTTTATTGCCTGACGGAGTCACCTAGTGCAG,10300 fluorescence intensity (a.u.)
10,TGTTTTGGACTTTTTGGTCAACGGCCCATCAAAGCAAGCCCGGAGTCACCTAGTGCAG,13000 fluorescence intensity (a.u.)
11,AATGTTTGACACCGTTGACTTTTTAACACATGTTTGACCGCGGAGTCACCTAGTGCAG,39300 fluorescence intensity (a.u.)
12,AGCCACCTTGTCGTTTTCCGCTCCTCACCTGCTCAACTTCCGGAGTCACCTAGTGCAG,9800 fluorescence intensity (a.u.)
13,TCAATCAACGGCTACTTGTATGTAATCTCCACGCATTCCACGGAGTCACCTAGTGCAG,8630 fluorescence intensity (a.u.)
14,AATGGTCAAACATGTGAGAAAAAGTCAACGGCGTTATCTACGGAGTCACCTAGTGCAG,15500 fluorescence intensity (a.u.)
15,TTCACGTAACTTACTTGCTCTAATCGTCGGTGGCTGGATCCGGAGTCACCTAGTGCAG,9270 fluorescence intensity (a.u.)
16,GGTGGGTTTCGTGGTACGGCTCGCTCTCGTGGTGGGGAATCGGAGTCACCTAGTGCAG,19700 fluorescence intensity (a.u.)
17,TCATTTCTGTGTGTGTTTTGGAGGTGGGTGAGGGTCTGTTCGGAGTCACCTAGTGCAG,9920 fluorescence intensity (a.u.)
18,CAATGGAGGGGTGTTTTTTTTTCTATTTTTCTAAATAATTCGGAGTCACCTAGTGCAG,14800 fluorescence intensity (a.u.)
19,TGCTCTTTTTTTCTTGATTATAACCTTCCGGGGTAGTTTTCGGAGTCACCTAGTGCAG,8720 fluorescence intensity (a.u.)
20,CTACTTTCACTCCCACCCACCCGACACAGCCGGAGCGCGCCGGAGTCACCTAGTGCAG,8630 fluorescence intensity (a.u.)
21,AGTAGCAGCAGCAGCAGCAGGCAGGAGGGAGTGGGTTTGTCGGAGTCACCTAGTGCAG,9600 fluorescence intensity (a.u.)
